# Experimental data: PubChem BioAssay (NCI)
# This is part of a sample that, as a whole, favours compounds with a hit. Of some 79,000 tested, about 15% had one in any assay. Values without a mark were called inactive. The source made the active and inactive calls. Rule as the data show it: active = growth inhibition above about 70%; inactive = the rest.
# Legend:
# [1] = NCI Yeast Anticancer Drug Screen. Data for the rad50 strain (AID 155);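 also: 0% = growth of vehicle-only cultures of the same strain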; conditions: S. cerevisiae rad50 strain growth inhibition, stronger effect = higher value
# Outline: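 Relative growth inhibition (compound vs vehicle) was measured in yeast with a defined repair-gene alteration.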
# [2] = NCI Yeast Anticancer Drug Screen. Data for the mec2-1 strain (AID 157); conditions: S. cerevisiae mec2-1 strain, stronger effect = higher value
# Outline: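 Each compound was tested on mec2-1 yeast, a strain altered in DNA damage repair or cell cycle control. Growth inhibition is reported relative to vehicle.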
# [3] = NCI Yeast Anticancer Drug Screen. Data for the sgs1 mgt1 strain (AID 161);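 also: 0% = growth of cultures given vehicle only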; conditions: S. cerevisiae sgs1 mgt1 strain, stronger effect = higher value
# Outline: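 Read-out: growth inhibition vs vehicle controls. Cells: mutant yeast strain deficient in DNA damage repair.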
# [4] = NCI Yeast Anticancer Drug Screen. Data for the cln2 rad14 strain (AID 165);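 also: 0% = growth equal to vehicle treated cultures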; conditions: S. cerevisiae cln2 rad14 strain, stronger effect = higher value
# Outline: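 Test compounds were added to cln2 rad14 yeast cultures; inhibition of growth was then determined by comparison with vehicle treatment.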
# [5] = NCI Yeast Anticancer Drug Screen. Data for the bub3 strain (AID 167); conditions: S. cerevisiae bub3 mutant strain, stronger effect = higher value
# Outline: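 Screening used yeast with an engineered genetic alteration affecting cell cycle control. Compound-exposed cultures were compared with vehicle cultures, and reduced growth was taken as inhibition.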
# [6] = NCI Yeast Anticancer Drug Screen. Data for the mlh1 rad18 strain (AID 175); conditions: S. cerevisiae mlh1 rad18 strain growth inhibition, stronger effect = higher value
# Outline: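 Inhibition values reflect reduced growth of mutant yeast versus vehicle-treated controls following compound exposure; the mutations affect DNA damage repair.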
# [7] = at 5.0 µM (retest, dose inferred, filed as 0.5)
# [8] = at 50.0 µM (retest, dose inferred, filed as 5.0)
Structure (SMILES),"growth inhibition [1, 7]","growth inhibition [1, 8]",growth inhibition ([1]; at 50.0 µM),"growth inhibition [2, 7]","growth inhibition [2, 8]",growth inhibition ([2]; at 50.0 µM),"growth inhibition [3, 7]","growth inhibition [3, 8]",growth inhibition ([3]; at 50.0 µM),"growth inhibition [4, 7]","growth inhibition [4, 8]",growth inhibition ([4]; at 50.0 µM),"growth inhibition [5, 7]","growth inhibition [5, 8]",growth inhibition ([5]; at 50.0 µM),"growth inhibition [6, 7]","growth inhibition [6, 8]",growth inhibition ([6]; at 50.0 µM)
COc1ccc(OC)c(C[P+](c2ccccc2)(c2ccccc2)c2ccccc2)c1,97% (active),96% (active),98.7% (active),97% (active),99% (active),98.9% (active),97% (active),99% (active),98.5% (active),92% (active),99% (active),98.8% (active),96% (active),99% (active),99% (active),98% (active),99% (active),99% (active)
O=[N+]([O-])/C(Cl)=C(/C(Cl)=C(Cl)Cl)N1CCCCC1,-3%,16%,28.6%,8%,25%,11.7%,14%,27%,34.1%,13%,22%,1.5%,22%,34%,23.6%,2%,27%,43.1%
O=C(O)Cc1cccc(O)c1,0%,-3%,10.5%,3%,-1%,41.9%,-3%,-4%,-1.9%,-8%,1%,35.1%,-1%,1%,5.8%,0%,-3%,-0.1%
O=C1C=CC(=O)N1c1ccc(Cl)cc1,79% (active),97% (active),91.6% (active),79% (active),99% (active),93.1% (active),95% (active),100% (active),92.8% (active),54%,101% (active),84.8% (active),101% (active),100% (active),92.1% (active),80% (active),99% (active),92% (active)
O=C1C(SCCO)=C(SCCO)C(=O)c2ccccc21,8%,87% (active),87% (active),20%,61%,57.5%,16%,66%,66.7%,-4%,48%,17.8%,44%,83% (active),89.3% (active),17%,77% (active),93.7% (active)
Cc1ccc(N=C2SC(=S)N(CCC[N+](C)(C)C)C2=Nc2ccc(C)cc2)cc1,-5%,99% (active),99.2% (active),-18%,100% (active),99.5% (active),-10%,99% (active),99.5% (active),12%,99% (active),99.5% (active),-4%,99% (active),99.4% (active),3%,100% (active),99.4% (active)
C(/Cc1ccc2c(c1)OCO2)=N\NC1=NCCCCN1,-3%,-18%,15.7%,-3%,-5%,-7.25%,-2%,-15%,-16.2%,0%,-17%,28.8%,-1%,-20%,3.2%,0%,-18%,-6.5%
CCCCCCCCCCCCNc1ccccn1,-3%,98% (active),18.4%,25%,99% (active),21.2%,42%,99% (active),69.8%,6%,99% (active),56%,29%,99% (active),48%,37%,99% (active),80.8% (active)
C=[CH][Sn]([CH]=C)([S]c1cccc2cccnc12)[S]c1cccc2cccnc12,12%,99% (active),92% (active),16%,100% (active),91.5% (active),27%,99% (active),92.3% (active),16%,99% (active),75.5% (active),19%,94% (active),83.7% (active),18%,99% (active),91.8% (active)
c1ccc2c(c1)Cc1cc3ccccc3nc1-2,13%,97% (active),96.5% (active),18%,97% (active),86.5% (active),13%,98% (active),87.1% (active),-9%,90% (active),92% (active),10%,94% (active),89.7% (active),28%,99% (active),97.2% (active)
